Measurements taken from PubChem BioAssay (Tox21).
Where “and” joins values, the source holds several entries; their conditions need not be identical. Equal values may be shown once. Records with an inconclusive call do not appear. Where a call stands in place of a potency, no number is given. Some compounds were tested as several samples or in several runs, with calls that do not always agree. Calls of active or inactive are those of the source. Unless noted, calls come from the whole dose curve; as a rule, active = well fitted curve in the direction sought with a large enough effect in the repeat runs; inconclusive = weak or mixed curves; inactive = no such curve, though single readings can be large; an effect the other way counts as inactive or inconclusive.

Tests used:
[1] = qHTS assay to identify small molecule antagonists of the thyroid receptor (TR) signaling pathway - cell viability counter screen (AID 743064); note: nearly all actives have a fitted effect of over 50% in size; note: potency is the fitted concentration of half-maximal effect
In short: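 Compounds were tested on GH3.TRE-Luc cells in the presence of T3 at 1 nM final. Following 23.5 h at 37 °C, cell viability was quantified by CellTiter-Fluor.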

[2] = qHTS assay to identify small molecule antagonists of the thyroid receptor (TR) signaling pathway (AID 743065); note: nearly all actives have a fitted effect of over 55% in size; note: potency is the fitted concentration of half-maximal effect
In short: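 Antagonism measured as loss of luciferase signal in GH3 cells stably carrying a TRE-luciferase reporter, co-treated with compound and T3 (1 nM final) for 23.5 h at 37 C. Viability was read in the same well by CellTiter-Fluor.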

[3] = tested on: thyroid hormone receptor (rat, GH3 cells); test: qHTS assay to identify small molecule agonists of the thyroid receptor (TR) signaling pathway (AID 743066; calls by dose curve)
[4] = qHTS assay to identify small molecule antagonists of the estrogen receptor alpha (ER-alpha) signaling pathway - cell viability counter screen (AID 743074; calls by dose curve;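 note: HEK293 cells carrying ER-alpha-UAS-bla reporter stimulated with 17beta-estradiol; nearly all actives have a fitted effect of over 45% in size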; note: potency is the fitted concentration of half-maximal effect)
[5] = qHTS assay to identify small molecule antagonists of the estrogen receptor alpha (ER-alpha) signaling pathway using the BG1 cell line - cell viability counter screen (AID 743081);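 note: compound given together with 17beta-estradiol as the ER stimulus; nearly all actives have a fitted effect of over 45% in size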; note: potency is the fitted concentration of half-maximal effect
[6] = biological target: Aromatase (Homo sapiens) (UniProt P11511); test: qHTS assay to identify aromatase inhibitors (AID 743083); note: nearly all actives have a fitted effect of over 55% in size; note: potency is the fitted concentration of half-maximal effect
Chain of Aromatase (Homo sapiens) (P11511 whole entry, looked up): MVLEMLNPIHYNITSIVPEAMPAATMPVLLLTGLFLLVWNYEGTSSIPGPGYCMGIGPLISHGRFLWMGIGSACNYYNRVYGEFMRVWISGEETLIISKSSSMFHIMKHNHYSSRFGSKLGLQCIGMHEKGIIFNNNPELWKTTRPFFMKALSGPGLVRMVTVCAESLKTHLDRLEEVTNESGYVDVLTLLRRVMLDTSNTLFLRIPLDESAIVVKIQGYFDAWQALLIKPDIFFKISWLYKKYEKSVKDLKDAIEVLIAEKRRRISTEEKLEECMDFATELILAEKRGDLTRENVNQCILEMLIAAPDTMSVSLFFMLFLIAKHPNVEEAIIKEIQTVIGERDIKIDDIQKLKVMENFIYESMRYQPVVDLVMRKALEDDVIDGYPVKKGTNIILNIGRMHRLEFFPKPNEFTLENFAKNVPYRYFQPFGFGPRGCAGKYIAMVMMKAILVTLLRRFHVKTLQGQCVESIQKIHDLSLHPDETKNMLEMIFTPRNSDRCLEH

[7] = qHTS assay to identify aromatase inhibitors - cell viability counter screen (AID 743084);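 note: cells stimulated with testosterone during compound exposure; nearly all actives have a fitted effect of over 55% in size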; note: potency is the fitted concentration of half-maximal effect
[8] = qHTS assay to identify small molecule that activate the aryl hydrocarbon receptor (AhR) signaling pathway - cell viability counter screen (AID 743086); note: nearly all actives have a fitted effect of over 45% in size; note: potency is the fitted concentration of half-maximal effect
In short: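 Cytotoxicity counter screen: CellTiter-Fluor signal (30 min, 37 C) in 4000 HepG2 cells/well carrying the DRE-luciferase reporter, following 24 h compound exposure at 37 C.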

[9] = biological target: Peroxisome proliferator-activated receptor gamma (Homo sapiens) (UniProt P37231); test: qHTS assay to identify small molecule antagonists of the peroxisome proliferator-activated receptor gamma (PPARg) signaling pathway (AID 743191; calls by dose curve; note: nearly all actives have a fitted effect of over 30% in size; note: potency is the fitted concentration of half-maximal effect)
Chain of Peroxisome proliferator-activated receptor gamma (Homo sapiens) (P37231 whole entry, looked up): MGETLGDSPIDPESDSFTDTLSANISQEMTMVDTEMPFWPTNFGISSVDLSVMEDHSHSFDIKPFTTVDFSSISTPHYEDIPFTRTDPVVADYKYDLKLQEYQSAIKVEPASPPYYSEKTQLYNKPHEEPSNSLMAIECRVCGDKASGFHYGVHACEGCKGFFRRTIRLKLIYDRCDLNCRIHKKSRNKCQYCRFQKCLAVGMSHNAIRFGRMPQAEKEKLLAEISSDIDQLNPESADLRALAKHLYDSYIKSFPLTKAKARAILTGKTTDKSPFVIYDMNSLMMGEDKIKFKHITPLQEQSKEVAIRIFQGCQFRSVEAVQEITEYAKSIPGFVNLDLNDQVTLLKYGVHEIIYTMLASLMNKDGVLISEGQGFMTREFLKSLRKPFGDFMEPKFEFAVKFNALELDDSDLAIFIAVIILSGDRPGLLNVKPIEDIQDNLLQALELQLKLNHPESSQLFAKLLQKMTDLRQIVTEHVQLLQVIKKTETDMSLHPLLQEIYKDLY
In short: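 Beta-lactamase reporter under UAS control in HEK293H PPARg-bla cells; compound treatment 17 h at 37C. Read-out: fluorescence intensity after 1 h room-temperature incubation with LiveBLAzer B/G FRET substrate.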

[10] = qHTS assay to identify small molecule antagonists of the peroxisome proliferator-activated receptor gamma (PPARg) signaling pathway - cell viability counter screen (AID 743194); note: nearly all actives have a fitted effect of over 55% in size; note: potency is the fitted concentration of half-maximal effect
In short: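 Viability was measured as CellTiter-Glo luminescence in GeneBLAzer PPARg UAS-bla HEK293H cells. These cells had been exposed 17 h at 37 C to compounds together with rosiglitazone at 50 nM final, with the beta-lactamase readout taken in the same wells.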

[11] = qHTS assay for small molecule agonists of the antioxidant response element (ARE) signaling pathway - cell viability counter screen (AID 743203; calls by dose curve; note: nearly all actives have a fitted effect of over 55% in size; note: potency is the fitted concentration of half-maximal effect)
In short: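 Viability counter screen: CellTiter-Glo luminescence, read after 30 min at room temperature, in ARE-bla HepG2 wells. Compound exposure lasted 16 h at 37C/5% CO2, following a 5 h pre-incubation of the cells after plating.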

[12] = qHTS assay for small molecule activators of the heat shock response signaling pathway - cell viability counter screen (AID 743209); note: nearly all actives have a fitted effect of over 50% in size; note: potency is the fitted concentration of half-maximal effect
In short: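 Cytotoxicity counter screen run in the same wells as the heat-shock bla reporter assay: HeLa HSE-bla cells, 5 h compound exposure at 37 C, viability read by CellTiter-Glo luminescence.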

[13] = qHTS assay for small molecule activators of the heat shock response signaling pathway (AID 743210; active = well fitted activation curve with a large enough effect in the signal ratio in the repeat runs, with a control signal flat, not every such curve was filed as active; the % refers to the signal ratio; note: series mostly up to about 63 µM)
In short: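 Compound exposure lasted 5 h at 37 C in HeLa cells carrying a heat-shock-element-driven beta-lactamase reporter. Read-out: fluorescence intensity after 2.5 h room-temperature loading with LiveBLAzer B/G FRET substrate.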

[14] = biological target: Aryl hydrocarbon receptor (Homo sapiens) (UniProt P35869); test: qHTS assay to identify small molecule that activate the aryl hydrocarbon receptor (AhR) signaling pathway (AID 743085); note: nearly all actives have a fitted effect of over 15% in size; note: potency is the fitted concentration of half-maximal effect;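 for activation: HG2L7.5c1 human HepG2 liver cells with stably integrated DRE-driven firefly reporter; series mostly up to about 70 µM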
Chain of Aryl hydrocarbon receptor (Homo sapiens) (P35869 whole entry, looked up): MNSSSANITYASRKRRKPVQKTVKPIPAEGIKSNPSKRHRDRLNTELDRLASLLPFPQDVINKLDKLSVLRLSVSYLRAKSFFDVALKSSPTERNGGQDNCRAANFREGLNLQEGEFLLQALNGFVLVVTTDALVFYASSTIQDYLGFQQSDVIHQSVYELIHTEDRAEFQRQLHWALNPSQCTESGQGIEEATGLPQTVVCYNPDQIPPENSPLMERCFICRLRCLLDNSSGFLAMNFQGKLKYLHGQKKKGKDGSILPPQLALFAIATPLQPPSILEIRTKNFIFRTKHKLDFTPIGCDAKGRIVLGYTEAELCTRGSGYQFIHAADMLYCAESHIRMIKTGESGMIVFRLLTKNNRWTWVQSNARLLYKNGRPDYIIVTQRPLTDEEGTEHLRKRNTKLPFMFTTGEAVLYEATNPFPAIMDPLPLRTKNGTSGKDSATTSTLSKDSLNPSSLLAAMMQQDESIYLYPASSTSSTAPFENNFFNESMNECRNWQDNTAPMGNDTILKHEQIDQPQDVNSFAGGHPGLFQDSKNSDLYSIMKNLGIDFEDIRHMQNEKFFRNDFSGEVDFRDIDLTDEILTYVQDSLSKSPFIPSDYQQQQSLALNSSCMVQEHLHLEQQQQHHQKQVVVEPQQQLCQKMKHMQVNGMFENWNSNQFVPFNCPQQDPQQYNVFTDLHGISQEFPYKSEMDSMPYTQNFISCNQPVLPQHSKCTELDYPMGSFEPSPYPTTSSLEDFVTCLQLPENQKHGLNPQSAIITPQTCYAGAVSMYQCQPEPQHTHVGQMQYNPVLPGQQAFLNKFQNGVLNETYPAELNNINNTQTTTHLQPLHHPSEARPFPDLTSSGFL
In short: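 24 h compound exposure, 37C, HepG2-derived HG2L7.5c1 cells with DRE-responsive luciferase. Readouts: fluorescence viability, then luminescence at room temperature after 30 min.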

[15] = qHTS assay for small molecule agonists of the antioxidant response element (ARE) signaling pathway (AID 743202; active = well fitted activation curve with a large enough effect in the signal ratio in the repeat runs, not every such curve was filed as active; the % refers to the signal ratio)
In short: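 After 16 hours of compound treatment at 37 C, HepG2 cells with a stably integrated ARE-driven beta-lactamase reporter were loaded 2 hours at room temperature with LiveBLAzer B/G FRET substrate and fluorescence intensity measured.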

[16] = biological target: Estrogen receptor (Homo sapiens) (UniProt P03372); test: qHTS assay to identify small molecule antagonists of the estrogen receptor alpha (ER-alpha) signaling pathway (AID 743069; active = well fitted curve in the direction sought with a large enough effect in the signal ratio in the repeat runs, not every such curve was filed as active; the % refers to the signal ratio)
Chain of Estrogen receptor (Homo sapiens) (P03372 whole entry, looked up): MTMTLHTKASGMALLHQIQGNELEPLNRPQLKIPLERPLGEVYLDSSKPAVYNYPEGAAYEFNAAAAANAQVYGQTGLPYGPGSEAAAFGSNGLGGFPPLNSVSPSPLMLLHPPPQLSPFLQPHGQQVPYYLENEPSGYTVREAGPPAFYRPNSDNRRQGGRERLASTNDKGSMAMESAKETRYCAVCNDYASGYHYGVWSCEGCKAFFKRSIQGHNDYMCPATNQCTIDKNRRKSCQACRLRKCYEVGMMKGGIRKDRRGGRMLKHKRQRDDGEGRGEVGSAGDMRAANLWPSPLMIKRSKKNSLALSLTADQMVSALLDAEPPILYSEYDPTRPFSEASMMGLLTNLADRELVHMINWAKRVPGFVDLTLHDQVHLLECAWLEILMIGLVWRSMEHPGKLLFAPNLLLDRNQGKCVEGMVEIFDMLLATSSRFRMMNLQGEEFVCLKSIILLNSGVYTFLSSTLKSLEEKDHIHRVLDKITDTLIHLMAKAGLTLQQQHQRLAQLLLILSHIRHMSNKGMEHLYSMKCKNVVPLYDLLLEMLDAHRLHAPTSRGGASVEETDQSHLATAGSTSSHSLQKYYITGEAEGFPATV
In short: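 Antagonist mode: compounds in DMSO were co-added with 17beta-estradiol to ER-alpha-bla HEK293 cells (2% charcoal-stripped serum) and left 18 h at 37C. Reporter inhibition was measured as FRET fluorescence after 2 h LiveBLAzer substrate at room temperature.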

[17] = biological target: Estrogen receptor (Homo sapiens) (UniProt P03372); test: qHTS assay to identify small molecule agonists of the estrogen receptor alpha (ER-alpha) signaling pathway (AID 743075; calls by dose curve;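 note: HEK293 GripTite cells with ER-alpha and UAS-driven beta-lactamase reporter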)
[18] = qHTS assay to identify small molecule antagonists of the estrogen receptor alpha (ER-alpha) signaling pathway using the BG1 cell line (AID 743080; calls by dose curve;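 note: BG1 cells stimulated with 17beta-estradiol alongside compound; series mostly up to about 70 µM; nearly all actives have a fitted effect of over 25% in size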)
In short: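 BG1-Luc-4E2 cells (endogenous full-length ER-alpha, stable 4×ERE-luciferase) were starved 5 days in phenol-red-free medium with 10% charcoal-stripped FBS, plated 24 h, then given compound plus 17beta-estradiol for 21.5 h at 37 C; ONE-Glo luminescence read after 30 min.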

[19] = biological target: Peroxisome proliferator-activated receptor gamma (Homo sapiens) (UniProt P37231); test: qHTS assay to identify small molecule agonists of the peroxisome proliferator-activated receptor gamma (PPARg) signaling pathway (AID 743094; active = well fitted activation curve with a large enough effect in the signal ratio in the repeat runs, not every such curve was filed as active; the % refers to the signal ratio)
In short: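 Agonist activity was taken from a beta-lactamase reporter (FRET substrate, 1 h at room temperature) in HEK293H cells carrying a PPARg UAS-bla construct. Compounds in DMSO were incubated 17 h at 37C after a 5 h cell pre-incubation.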

[20] = biological target: Estrogen receptor (Homo sapiens) (UniProt P03372); test: qHTS assay to identify small molecule agonists of the estrogen receptor alpha (ER-alpha) signaling pathway using the BG1 cell line (AID 743079); note: nearly all actives have a fitted effect of over 20% in size; note: potency is the fitted concentration of half-maximal effect

SMILES | Potency [1] | Potency [2] | Potency [3] | Potency [4] | Potency [5] | Potency [6] | Potency [7] | Potency [8] | Potency [9] | Potency [10] | Potency [11] | Potency [12] | Potency [13] | Potency [14] | Potency [15] | Potency [16] | Potency [17] | Potency [18] | Potency [19] | Potency [20]
CNC1(C)C2CCC(C2)C1(C)C (centres undefined) | inactive | inactive | inactive | inactive | inactive | inactive | inactive | inactive | inactive | inactive | inactive | inactive | inactive |  |  |  |  |  |  | 
CC(C)C(=O)c1c(C(C)C)nn2ccccc12 | inactive | inactive | inactive |  | inactive | inactive | inactive | inactive |  | inactive | inactive |  | inactive | inactive | inactive |  |  |  |  | 
COC(=O)[C@H]1[C@H]2C[C@@H]3c4[nH]c5cc(OC)ccc5c4CCN3C[C@H]2C[C@@H](OC(=O)c2cc(OC)c(OC)c(OC)c2)[C@@H]1OC | 11.9 µM (active) and 24.3 µM (active) | 11.9 µM (active) and 21.6 µM (active) and 39.7 µM (active) |  | inactive | inactive | 16.8 µM (active) and 27.3 µM (active) and 56 µM (active) | inactive | inactive |  | inactive | inactive | inactive | inactive | 68.5 µM (active) and 39.7 µM (active) |  |  |  |  |  | 
BrC1CCC(Br)C(Br)CCC(Br)C(Br)CCC1Br (centres undefined) | 5.43 µM (active) and 20.6 µM (active) |  | inactive | 48.8 µM (active) | inactive |  |  | inactive |  | 16.5 µM (active) |  | inactive |  | inactive |  | inactive | inactive | inactive | inactive | 
CCC(CO)(CO)COCC(CC)(CO)CO | inactive |  | inactive |  | inactive | inactive | inactive | inactive | inactive |  | inactive | inactive | inactive | inactive | inactive |  |  |  | inactive | 
CC(=O)C1=C(C)[C@@H]2C[C@@]3(C1)[C@H](C)CC[C@H]3C2(C)C | 63.9 µM (active) and inactive |  | inactive | inactive | inactive | inactive | inactive | inactive | inactive |  | inactive | inactive | inactive | inactive | inactive | inactive | inactive | inactive |  | inactive
CC(C)(C)NC(=O)[C@@H]1CN(Cc2cccnc2)CCN1C[C@@H](O)C[C@@H](Cc1ccccc1)C(=O)N[C@H]1c2ccccc2C[C@H]1O | inactive |  | inactive | inactive | inactive | 29.8 µM (active) and inactive | 26.6 µM (active) | inactive |  | inactive | inactive | inactive | inactive | inactive |  |  |  |  |  | 
CCC(C)(C)C(=O)O[C@H]1C[C@@H](C)C=C2C=C[C@H](C)[C@H](CC[C@@H]3C[C@@H](O)CC(=O)O3)[C@H]21 | inactive |  | inactive | inactive | inactive | inactive | inactive | inactive |  | inactive | inactive | 54.9 µM (active) |  | inactive |  | inactive | inactive |  | inactive | 12.7 µM (active) and inactive
CC(=O)OCC1=C(C(=O)O)N2C(=O)[C@@H](NC(=O)Cc3cccs3)[C@H]2SC1 | inactive |  | inactive | inactive | inactive | inactive | inactive | inactive | inactive |  | inactive | inactive |  | inactive |  |  |  |  |  | 
Cc1ccc(S(=O)(=O)Oc2ccc(N=Nc3ccc(-c4ccc(N=Nc5c(O)ccc6cc(S(=O)(=O)O)cc(S(=O)(=O)O)c56)c(C)c4)cc3C)cc2)cc1 | 27.4 µM (active) and 17.8 µM (active) |  | inactive |  | 30.8 µM (active) and 15.9 µM (active) |  | 10.9 µM (active) and 10 µM (active) | 9.73 µM (active) and 14.1 µM (active) |  | inactive | inactive | inactive | inactive | inactive |  |  |  |  |  | 
Nc1nc2ccccc2[nH]1 | inactive |  | inactive | inactive | inactive | inactive | inactive | inactive | inactive |  | inactive | inactive | inactive |  |  | inactive | inactive | inactive |  | inactive
c1cc(C(c2ccc(OCC3CO3)cc2)C(c2ccc(OCC3CO3)cc2)c2ccc(OCC3CO3)cc2)ccc1OCC1CO1 (centres undefined) | 48.5 µM (active) |  | inactive | inactive | inactive | inactive | inactive | inactive |  | inactive | inactive | inactive |  |  |  | inactive | inactive |  |  | 20.1 µM (active) and 21.7 µM (active)
CC(C)(O)CCC(C)(C)O | inactive |  | inactive | inactive | inactive | inactive | inactive | inactive |  | inactive | inactive | inactive | inactive | inactive | inactive | inactive | inactive | inactive |  | inactive
CN(C)c1ccc2nc3ccc(=[N+](C)C)cc-3sc2c1 | 15 µM (active) and 26.2 µM (active) and 54.5 µM (active) |  | inactive | inactive | 18.8 µM (active) and 23.4 µM (active) and 54.5 µM (active) |  | 23.7 µM (active) and 13.1 µM (active) | 9.44 µM (active) and 16.6 µM (active) and 27.3 µM (active) | 43.6 µM (active) and inactive | inactive | 11.7 µM (active) and 9.69 µM (active) and 11.9 µM (active) | inactive and 54.9 µM (active) |  |  |  | inactive |  |  | inactive | 
